HCMV inh = human cytomegalovirus inhibition; 410,000 tested, 4.5% active; activity change, negative = inhibition, % at 57.5 µM; HFF cells, HCMV-luciferase reporter, 72 h; active compounds read low; AID 1259415; in the data active = activity change below about -60%; inconclusive = no clear call, values can overlap the other calls; inactive = above about -39%
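After 16 h attachment at 37C, HFF cells received test compound and HCMV-luciferase (1 PFU/cell); reporter luminescence read 72 h later, data normalized against buffer-only and known inhibitor Salinomycin.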
Vaccinia Venus = inhibitors of vaccinia virus (Venus reporter). Vaccinia virus Venus reporter expression, fluorescence. AID 720580. Potency, µM (top dose mostly 36.5 µM), without a hit: at the top dose activity change, negative = inhibition, actives largely listed as inhibitors. 330,000 tested, 0.46% active; calls by dose curve; tested in A549 cells; note: potency is the fitted concentration of half-maximal effect; nearly all actives have a fitted effect of over 30% in size
Vaccinia mCherry = vaccinia inhibition (mCherry reporter); Vaccinia virus mCherry reporter infection, fluorescence; Potency, µM (highest dose often 36.5 µM), for inactives: at the highest dose activity change, negative = inhibition, hits mostly inhibitors; 310,000 tested, 0.63% active; calls by dose curve; tested in A549 cells; note: potency is the fitted concentration of half-maximal effect; nearly all actives have a fitted effect of over 35% in size
HCV inh = blocks hepatitis C virus. Potency, µM (titrated, usually from 41.8 µM), without a hit: top-dose activity change, negative = inhibition, hits mostly inhibitors. AID 651820. 340,000 tested, 3.4% active. Huh7.5.1 HCVcc-Cre infection, luciferase reporter, 44 h; active = well fitted inhibition curve with a large enough effect; inconclusive = small, poorly fitted or top-dose-only effect, or another doubt; inactive = no such curve, though single readings can be large or run the other way; note: potency is the fitted concentration of half-maximal effect
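A cell-based infection assay in which seeded cells (1,000 per well) receive test compound after 4 h, are inoculated with HCVcc-Cre at approximately 0.5 moi, and are incubated 44 h before luminescence detection.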
LASV entry inh = blocks Lassa virus binding to or entry into cells; Lassa virus pseudotype entry inhibition, cell reporter; Potency, µM (series often up to 37.9 µM), for the others: at the top dose activity change, negative = inhibition, usual class: inhibitors; 300,000 tested, 1.2% active; calls by dose curve; tested in HEK293 cells; note: potency is the fitted concentration of half-maximal effect; nearly all actives have a fitted effect of over 50% in size
Marburg entry inh = blocks Marburg virus binding to or entry into cells | 300,000 tested, 1.8% active | Marburg virus pseudotyped entry inhibition, cell reporter | Potency, µM (top dose mostly 37.8 µM), inactives show at the highest dose activity change, negative = inhibition, hits mostly inhibitors; calls by dose curve; tested in HEK293 cells; note: potency is the fitted concentration of half-maximal effect
* marks the source's active call; other numbers are inactive results; i = inactive; ? = inconclusive; / = not tested or not shown; [ ] = another dose, or the depositor's remark. Hits are enriched below; roughly 7.8% of the tested compounds scored in any of these assays. % is set by controls: 0 for no effect and ±100 for the full control effect.

SMILES	HCMV inh	Vaccinia Venus	Vaccinia mCherry	HCV inh	LASV entry inh	Marburg entry inh
CSc1ccc(CN(C)C(=O)C2CCN(C(=O)Nc3ccccc3)CC2)cc1	-8	/	/	10µM*	/	/
O=C(CCc1c[nH]c2ccccc12)N1CCC(n2c(C3CCCO3)nc3cc(C(F)(F)F)ccc32)CC1 (stereo not given)	/	2%	2%	/	/	/
Nc1nc(CSc2n[nH]c(-c3ccccc3)n2)nc(Nc2ccccc2)n1	-30	-28%	?	3.2µM*	?	?
CCOc1ccc(-c2nnc3sc(COc4ccc(C)cc4)nn23)cc1	3	-5%	-7%	16%	8.2µM*	7%[46.1 µM]
O=C1CCCC=C1C(O)CCOCc1ccccc1 (stereo not given)	/	/	/	/	/	7%[14.2 µM]
O=C(CCCc1nc(-c2ccccc2Cl)no1)NC1CCCC1	-74*	/	/	4%	/	/
COCCN(CCOC)Cc1c(O)ccc2c1O/C(=C\c1ccc(C)o1)C2=O	-88*	1%	-4%	-18%	4%[46.1 µM]	0%[46.1 µM]
O=c1[nH]c(O)c(N=Nc2ccc3c(c2)OCCO3)c(=O)[nH]1	-82*	3%	-9%	-14%	?	?
CCn1c(SCC(=O)Nc2cc3oc4ccccc4c3cc2OC)nnc1-c1cccs1	-19	-20%	-8%	10µM*	?	?
CSc1ccccc1NC(=O)COC(=O)CCc1ccccc1	-62*	-6%	i	8%	5%	6%[46.1 µM]
O=C(CCc1ccccc1)N1CCc2c([nH]c3ccccc23)C1c1ccc(F)cc1 (stereo not given)	-90*	-14%	-26%	/	?	/
O=C(C=Cc1ccc2c(c1)OCO2)c1ccc(F)cc1	/	/	/	/	/	-9%[14.2 µM]
c1ccc2c(N3CCOCC3)nc(-c3ccncc3)nc2c1	87	17%	/	?	-30%	?
CC(C)c1nnc(NC(=O)c2nc(SCc3ccc(F)cc3)ncc2Cl)s1	4	9%	-1%	/	9%[46.1 µM]	29%[46.1 µM]
C=CCn1c(COc2ccccc2F)nnc1SCC(=O)Nc1cc2oc3ccccc3c2cc1OC	-15	?	/	7.1µM*	?	?
Cc1ccc(NC(=O)Cn2c(=O)n(CCc3ccccc3)c(=O)c3c4c(sc32)CCCC4)c(C)c1	-4	9%	9%	/	29%[46.1 µM]	?
CCc1cc[n+](C2=C([O-])c3ccccc3C(=O)/C2=N\S(=O)(=O)c2cccs2)cc1	?	?	?	5µM*	18µM*	7.1µM*
COc1cccc(/C=C/C(=O)c2ccc(NC3=NCCCS3)cc2)c1	11	-5%	i	-24%	-4%[46.1 µM]	?
Cc1ccc(Cl)cc1N1CCN(CCCNC(=O)Cn2ncc3c([nH]c4ccccc43)c2=O)CC1	7	-20%	-13%	/	6%[46.1 µM]	/
COC(=O)[C@@]1(C)[C@H]2C(=O)N(C)C(=O)[C@H]2[C@H]2CN=C(SCc3ccc(Cl)cc3)N21	28	-28%	0%	4.5µM*	/	/
S=c1[nH]c2cnc(Cl)nc2[nH]1	-68*	-14%	-14%	17%	8%[46.1 µM]	1%[46.1 µM]
COc1ccc(NC(=O)CSc2nnc(C3CCCCC3)n2N)cc1	42	-11%[7.34 µM]	i[7.34 µM]	4%	-3%	-5%[46.1 µM]
CCOc1ccc2[nH]c3c(NCCCOC)ncnc3c2c1	36	/	/	-24%	/	/
Cc1sc(NC(=O)c2ccco2)nc1-c1ccccc1	45	-17%	/	14µM*	?	?
Cc1cc(C(=O)Cn2nc(C(=O)O)c3ccccc3c2=O)c(C)n1-c1ccc(OC(F)F)cc1	-66*	-16%	-13%	?	/	/
SMILES	HCMV inh	Vaccinia Venus	Vaccinia mCherry	HCV inh	LASV entry inh	Marburg entry inh
O=C(c1ccccc1F)N1c2nc(-c3ccco3)nn2C2(CCCCC2)[C@@H]2CCCC[C@@H]21	-31	-1%	11%	/	6%[46.1 µM]	?
CC(=O)NCC1CCCN(C(=O)c2oc3c(F)cccc3c2C)C1 (stereo not given)	-101*	/	/	-2%	/	/
O=C(c1cccc(Cl)c1)N1CCC(=O)N(C(COCc2ccccc2)Cc2ccccc2)CC1 (stereo not given)	14	-26%	-21%	-23%	4.6µM*	?
CCc1ccc(NC(=O)CCc2c(C)n(C)c3cc(-c4ccccc4C)nn3c2=O)cc1	-2	-9%	-13%	/	-16%[46.1 µM]	/
COC(=O)[C@H]1[C@H](CO)[C@H]2Cn3c(ccc(Br)c3=O)[C@H]2N1Cc1ccccc1Cl	7	/	/	/	/	/
COc1ccc2[nH]c(CCc3nc4c(OC)c(OC)ccc4[nH]3)nc2c1OC	/	-11%	-12%	/	/	/
CC1CN(CC(O)COC2CCC(C(C)(C)C)CC2)CC(C)O1 (stereo not given)	-38	-16%	-11%	-7%	26%[46.1 µM]	?
CCOC(=O)c1c(C)[nH]c(C)c1C(=O)COC(=O)c1cccc(S(=O)(=O)N(CC)CC)c1	-26	-28%	?	?	22µM*	-2%
Cc1ccc(CN2CC(C(=O)Nc3ccc(S(=O)(=O)N4CCCCC4)cc3)CC2=O)cc1 (stereo not given)	-68*	-28%	?	8%	?	-25%
Cc1ccc(NC(=O)c2ccc(S(=O)(=O)N3CC(C)CC(C)C3)cc2)cc1S(=O)(=O)N1CCOCC1 (stereo not given)	?	/	/	7.9µM*	/	/
c1csc(-c2nnc(NC3CCCCC3)c3ccccc23)c1	39	?	?	?	-17%	?
Cc1cc(C2=NNC(=NCCc3ccccc3)SC2)c(C)n1-c1c(C)n(C)n(-c2ccccc2)c1=O	-32	8%	-3%	20%	-8%	1%[46.1 µM]
COc1cccc(CSc2nc3ccccc3cc2C=O)c1	-100*	?	/	2%	?	?
Cc1cc(C)n2cc(CSc3nnnn3-c3ccccc3)nc2n1	-71*	/	/	13%	-3%	1%
CC(=O)NC(c1ccc(Cl)cc1)c1c(O)ccc2ccc(O)cc12 (stereo not given)	-4	-10%	-18%	-7%	15%	?
CC1=CC(C)[C@H](/C=N/n2c(=O)[nH]c3c([nH]c4ccc(Br)cc43)c2=O)C(C)C1 (stereo not given in full)	-74*	3%	i	9%	?	-25%
CCOc1ccc(C(=O)NCC(c2ccc3c(c2)OCO3)N2CCN(c3ccc(F)cc3)CC2)cc1 (stereo not given)	2	-17%	-19%	/	?	/
CN(C)CCNC(=O)CCCN1C(=O)c2cccnc2Oc2ccc(Cl)cc21	0	2%	-8%	/	29%[46.1 µM]	/
CC(=O)N1CCCc2cc(S(=O)(=O)N3CCCC(C(=O)Nc4ccc(F)cc4F)C3)ccc21 (stereo not given)	-26	-25%	-25%	/	-18%[46.1 µM]	/
COc1ccc(CCN(C)CC(O)c2ccccc2)cc1OC (stereo not given)	-74*	-6%	-2%	-8%	20%	3%[46.1 µM]
